# Screening results from PubChem BioAssay.
# Compounds with a hit are over-represented: about 3.5% of the library has one in this group of screens.
# FBA Mtb inh: Mtb fructose-bisphosphate aldolase inhibition; P9WQA3; purified M. tuberculosis FBA, fluorescence read-out; inhibition, % at 1 µM; 2.3% of 360,000 active; AID 588726; in the data active = inhibition above about 27%;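 also: 0% = vehicle and 100% = reference inhibitor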
# GDH-TPI inh: inhibits GDH-TPI coupling enzymes, artifact for Mtb FBA screen | 1.2% of 360,000 active | inhibition, % at 4.8 µM | AID 588335 | GDH-TPI coupled enzyme counterscreen, NADH absorbance; in the data active = inhibition above about 30%;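 also: 0% = DMSO wells and 100% = wells lacking the enzyme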
# UGM FP inh: Mtb UDP-galactopyranose mutase inhibition. purified UGM, fluorescence polarization probe displacement. inhibition, % at 10 µM. 0.06% of 320,000 active. P9WIQ1; in the data active = inhibition above about 10%, passing the limit was not always enough
# Target sequence (P9WIQ1 whole entry, looked up): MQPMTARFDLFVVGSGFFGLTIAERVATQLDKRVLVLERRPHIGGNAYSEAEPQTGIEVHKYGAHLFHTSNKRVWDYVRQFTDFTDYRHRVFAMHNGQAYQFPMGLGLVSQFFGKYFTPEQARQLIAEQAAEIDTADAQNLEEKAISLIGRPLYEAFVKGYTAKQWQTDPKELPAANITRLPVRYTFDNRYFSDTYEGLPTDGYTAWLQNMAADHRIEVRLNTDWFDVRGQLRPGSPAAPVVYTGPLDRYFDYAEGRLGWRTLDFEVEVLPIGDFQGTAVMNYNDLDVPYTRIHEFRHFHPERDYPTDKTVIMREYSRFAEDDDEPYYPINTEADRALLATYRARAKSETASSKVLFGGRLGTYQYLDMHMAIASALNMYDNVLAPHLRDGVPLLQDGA
# Mtb bLac sens: beta-lactam sensitization of Mtb H37Rv; inhibition, % at 25 µM; AID 434955; M. tuberculosis H37Rv growth with meropenem, percent inhibition; 0.27% of 330,000 active; call rule not given here;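 also: growth measured after seven days incubation then overnight dye step; 0% = bacteria only wells and 100% = bacteria with antibiotic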
# Rv3671c inh: inhibits the M. tuberculosis serine protease Rv3671c; AID 2606; P9WHR9; inhibition, % at 5.96 µM; 0.048% of 320,000 active; in the data active = inhibition above about 38%;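 also: extracellular domain of Rv3671c used as enzyme; 0% = enzyme with DMSO and 100% = no enzyme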
# The depositor's hits bear a star; ? = inconclusive; . = no result given; + = active, no number.
SMILES,FBA Mtb inh,GDH-TPI inh,UGM FP inh,Mtb bLac sens,Rv3671c inh
Nc1nn2cc(-c3ccccc3)nc2c2ccccc12,+,4.3,-0.3,14.2,-0.1
CCCCCC(=O)N1C[C@@H](O)[C@H](n2cc(COC(=O)c3ccccc3)nn2)C[C@@H]1c1ccc(Cl)cc1,-1.1,1.4,.,.,.
COc1ccc(/C=C/C(=O)Nc2nc(C)c(C(=O)N(C)C)s2)cc1,-2.7,41.6*,0.6,-2.5,-22.5
CN(C(=O)CSc1nc2ccc([N+](=O)[O-])cc2s1)C1CCS(=O)(=O)C1 (configuration not stated),0.4,34.2*,6.2,-4.6,3.3
O=C(NNC(=S)NCc1ccco1)c1ccc(Cl)s1,-1.7,31.0*,1.7,-9.0,-4.3
Cc1cc(OCC(=O)OC(C)C)c2c3c(c(=O)oc2c1)CCCC3,13.0,5.2,-2.9,18.2,6.5
Cc1cc(=O)oc2c(CN3CC(C)OC(C)C3)c(O)c(Cl)cc12 (configuration not stated),+,-2.9,5.3,1.6,-3.2
CCOc1ccc(N(CC(=O)NC2CCCCC2)C(=O)CCC(=O)Nc2nc(C)cs2)cc1,-3.4,-6.8,2.2,13.4,-7.0
N=c1c(S(=O)(=O)c2ccccc2)cc2c(=O)n3ccccc3nc2n1C1CCCC1,7.5,8.9,2.5,1.5,-10.9
O=C(c1ccc(F)cc1)c1cc2ccc(O)cc2oc1=O,-5.9,10.0,0.0,1.4,-4.0
COc1ccccc1/C=N/N=C(/N)N[N+](=O)[O-],-2.8,23.0,0.0,5.4,-4.9
Cc1ccc(S(=O)(=O)N2CCOCC2)cc1NC(=O)COC(=O)c1ccc(Cl)nc1,0.2,-1.9,0.2,-3.2,-1.9
N#CCOc1ccc2oc(-c3ccco3)cc(=O)c2c1,.,.,-0.3,-4.8,7.1
Cc1cccc2nc(-c3ccco3)c(Nc3ccccc3)n12,120.8*,13.0,0.9,1.5,3.7
CC(C)C[C@@H]1NC(=O)N(CCCn2ccnc2)C1=O,1.6,-1.3,3.1,-1.9,3.8
CCc1cc(=O)oc2c(CN3CCN(C)CC3)c(O)c(Cl)cc12,+,44.4*,0.3,?,1.9
O=C1C=C(c2ccc3[nH]ccc3c2)CCC1,-1.8,35.5*,-0.5,0.3,0.9
CCCCCCN=C1CC(C)(C)CC(=O)/C1=C(/O)CCC,-0.6,6.4,-1.2,99.6,-1.4
COc1ccc(C2=CC(=O)CC(C)(C)C2)cc1OC,4.7,35.2*,-3.1,7.9,5.5
Cc1ccc(-c2cnc(-c3ccncc3)o2)cc1,+,19.2,2.3,6.2,-3.9
CCN(CC)c1ccc(/C=N/NC(=O)c2cccc(N3CCCC3=O)c2)cc1,-1.5,31.0*,2.7,-3.9,3.7
O=C(CSCC(=O)N1CCCc2ccccc21)Nc1nc(-c2ccccc2)cs1,-1.0,-5.3,3.9,-1.2,-16.8
Cc1cccn2c(=O)c3cc(C(=O)NCc4cccnc4)c(=N)n(C(C)C)c3nc12,+,15.8,0.4,-9.6,5.9
CCN(CC)CCN1C(=O)C2C(C(=O)Nc3cccc(C)c3)C3C=CC2(O3)C1C(=O)NC1CCCC(C)C1C (configuration not stated),-3.1,-5.2,1.7,-0.1,3.7
Cc1cc2oc(=O)cc(CN3CCN(C/C=C/c4ccccc4)CC3)c2cc1O,-1.6,35.1*,-0.9,92.2,-2.5
SMILES,FBA Mtb inh,GDH-TPI inh,UGM FP inh,Mtb bLac sens,Rv3671c inh
Cc1ccc(S(=O)(=O)c2nc(S(=O)(=O)c3ccc(C)cc3)c(N3CCN(CCO)CC3)s2)cc1,0.1,11.0,2.4,9.5,-16.3
CS(=O)(=O)Nc1ccc(-c2cn3cccnc3n2)cc1,114.9*,15.7,-1.8,-3.8,2.6
CCN(/N=C/c1ccc(Cl)cc1)c1cc(=O)n(C)c(=O)[nH]1,-0.3,50.6*,1.8,-2.2,1.0
Nc1nc(=S)c2ncn([C@@H]3O[C@H](CO)[C@@H](O)[C@H]3O)c2[nH]1,-2.7,26.6,-1.2,2.2,4.3
CCC1(C)Cc2ccccc2-c2nc(NCCCO)n(C)c(=O)c21 (configuration not stated),163.4*,-0.8,0.6,-6.8,-1.7
CC(=O)OCC(=O)Nc1ccc(N=Nc2ccccc2)cc1,-9.1,36.9*,0.1,3.6,9.6
O=C1OC(c2ccc(Cl)cc2)=N/C1=C\N1CC2CC(C1)c1cccc(=O)n1C2 (configuration not stated),2.2,59.7*,0.5,-4.2,3.6
C[C@@H](NC(=O)c1nc[nH]c1C(=O)NCc1ccc(CNC(=O)OC(C)(C)C)cc1)c1ccccc1,-3.7,-1.7,-5.0,68.4,-7.7
Cc1ccc([N+](=O)[O-])cc1S(=O)(=O)NCC1COc2ccccc2O1 (configuration not stated),0.9,4.5,-0.2,1.1,-11.4
CCCCn1c(=NC(=O)c2ccco2)c(C(=O)OCC)cc2c(=O)n3cccc(C)c3nc21,172.5*,6.3,0.4,-3.7,-7.1
N=c1c(C(=O)NCc2ccco2)cc2c(=O)n3ccccc3nc2n1C1CCCC1,+,13.4,-0.1,-7.8,6.0
CCOC(=O)CSc1nc2sc3c(c2c(=O)n1-c1ccc(OC)cc1)CCN(C)C3,2.0,24.8,0.5,19.3,.
Cc1occc(=O)c1OCc1c(F)cccc1Cl,-2.2,-7.6,0.1,-7.3,-16.8
COCCNC(=O)C1CCN(S(=O)(=O)c2c(C)noc2/C=C/c2cccs2)CC1,0.4,39.2*,1.7,-1.1,9.3
Cc1nc2sc(C#N)c(N)c2c2c1CCCC2,36.0*,-0.6,0.9,-4.0,-13.4
N=c1c(S(=O)(=O)c2ccc(Cl)cc2)cc2c(=O)n3ccccc3nc2n1CCN1CCOCC1,+,12.4,1.7,2.4,3.1
Cc1ccccc1S(=O)(=O)NC(=NCc1ccc(F)cc1)c1ccccc1,-2.2,0.9,-1.0,3.2,-4.6
CS(=O)(=O)Nc1ccc(C2=NN(S(=O)(=O)c3ccccc3)C(c3cccs3)C2)cc1 (configuration not stated),-3.6,6.2,1.8,-3.7,-9.2
O=C1CC(C(=O)Nc2ccccc2)S/C(=N\N=C\c2ccco2)N1 (configuration not stated),-4.1,29.2,1.6,-7.6,-4.1
CCN(C(=O)CSc1nc2cc(C(=O)O)ccc2c(=O)n1-c1ccccc1F)C1CCS(=O)(=O)C1 (configuration not stated),2.6,8.2,.,.,.
N#Cc1c(C(F)(F)F)cc(-c2cccc(Cl)c2)[nH]c1=O,155.7*,3.1,-0.2,-12.0,-14.3
COc1ccc(CC(=O)Oc2ccc(C(C)(C)C)cc2)cc1S(=O)(=O)N1CCOCC1,0.5,10.7,-1.9,-3.5,1.4
CCOC(=O)C1CCCN(/C=C2\SC(=S)N(CC)C2=O)C1 (configuration not stated),0.0,7.3,0.6,2.8,1.3
O=C(c1cc(COc2ccc(F)cc2F)on1)N1CCSCC1,-2.1,-2.4,-4.9,-4.9,2.6
COc1cc(Cl)c(C)cc1NC(=S)NN,0.4,2.5,-1.2,6.6,-11.6
Cc1cccc(N2CCN(S(=O)(=O)c3c(C)noc3/C=C/N(C)C)CC2)c1C,0.7,9.2,-0.9,1.2,-0.6
COc1ccc(S(=O)(=O)N2CCOC2CNC(=O)C(=O)NCc2ccc(F)cc2)cc1OC (configuration not stated),5.2,10.4,-0.8,-0.7,0.7
